Results: the supplement of paper PMC8728848
This excerpt belongs to a sample that is enriched for the strongest signals.

What was measured:
Test in all cases: glycan array binding signal (z-score within array); higher = stronger binding
Conditions in all cases: glycan notation: IUPAC condensed, linker removed
[1] = biological target: Fuc(a1-2)Gal(b1-3)GalNAc(a1-3)[Fuc(a1-2)]Gal(b1-4)GlcNAc
Outline: (§1)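 Arrays were curated from the Consortium for Functional Glycomics database, 3228 in total, and kept only where the protein sequence was available. Binding is expressed as a within-array Z-score. This score was averaged across arrays of the same protein sequence at different concentrations or buffers and across linkers, and negative values can be read as non-binding.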

[2] = biological target: Fuc(a1-2)Gal(b1-3)[Fuc(a1-4)]GlcNAc(b1-2)Man(a1-3)[Fuc(a1-2)Gal(b1-3)[Fuc(a1-4)]GlcNAc(b1-2)Man(a1-3)]Man(b1-4)GlcNAc(b1-4)GlcNAc
Outline: as §1

[3] = biological target: Fuc(a1-2)Gal(b1-4)GlcNAc(b1-2)[Fuc(a1-2)Gal(b1-4)GlcNAc(b1-4)]Man(a1-3)[Fuc(a1-2)Gal(b1-4)GlcNAc(b1-2)Man(a1-6)]Man(b1-4)GlcNAc(b1-4)GlcNAc
Outline: as §1

[4] = biological target: Fuc(a1-2)Gal(b1-4)GlcNAc(b1-6)GalNAc
Outline: as §1

[5] = biological target: Fuc(a1-2)Gal(b1-4)[Fuc(a1-3)]GlcNAc(b1-2)Man(a1-3)[Fuc(a1-2)Gal(b1-4)[Fuc(a1-3)]GlcNAc(b1-2)Man(a1-6)]Man(b1-4)GlcNAc(b1-4)[Fuc(a1-6)]GlcNAc
Outline: as §1

[6] = biological target: Fuc(a1-2)Gal(b1-4)[Fuc(a1-3)]GlcNAc(b1-3)GalNAc
Outline: as §1

[7] = biological target: Fuc(a1-2)Gal3S(b1-4)GlcNAc
Outline: as §1

Fuc(a1-2)[Gal(a1-3)]Gal = biological target: Fuc(a1-2)[Gal(a1-3)]Gal
Outline: as §1

[8] = biological target: Fuc(a1-2)[Gal(a1-3)]Gal(b1-3)GlcNAc(b1-2)Man(a1-3)[Fuc(a1-2)[Gal(a1-3)]Gal(b1-3)GlcNAc(b1-2)Man(a1-6)]Man(b1-4)GlcNAc(b1-4)[Fuc(a1-6)]GlcNAc
Outline: as §1

[9] = biological target: Fuc(a1-2)[Gal(a1-3)]Gal(b1-4)GlcNAc(b1-2)Man(a1-3)[Fuc(a1-2)[Gal(a1-3)]Gal(b1-4)GlcNAc(b1-2)Man(a1-6)]Man(b1-4)GlcNAc(b1-4)GlcNAc
Outline: as §1

[10] = biological target: Fuc(a1-2)[GalNAc(a1-3)]Gal(b1-3)GlcNAc(b1-2)Man(a1-3)[Fuc(a1-2)[GalNAc(a1-3)]Gal(b1-3)GlcNAc(b1-2)Man(a1-6)]Man(b1-4)GlcNAc(b1-4)[Fuc(a1-6)]GlcNAc
Outline: as §1

[11] = biological target: Fuc(a1-2)[GalNAc(a1-4)]Gal(b1-4)GlcNAc
Outline: as §1

Fuc(a1-3)GlcNAc = biological target: Fuc(a1-3)GlcNAc
Outline: as §1

[12] = biological target: Fuc(a1-3)[Gal(b1-4)]GlcNAc(b1-6)GalNAc
Outline: as §1

[13] = biological target: Fuc(a1-3)[Gal(b1-4)]GlcNAc6S
Outline: as §1

[14] = biological target: Fuc(a1-3)[GalNAc(b1-4)]GlcNAc6S
Outline: as §1

Gal(a1-3)Gal(b1-4)Glc = biological target: Gal(a1-3)Gal(b1-4)Glc
Outline: as §1

[15] = biological target: Gal(a1-3)[Gal(a1-4)]Gal(b1-4)GlcNAc
Outline: as §1

Gal(b1-3)GlcNAc(b1-2)Man = biological target: Gal(b1-3)GlcNAc(b1-2)Man
Outline: as §1

[16] = biological target: Gal(b1-3)GlcNAc(b1-3)Gal(b1-4)Glc
Outline: as §1

Gal(b1-4)Glc = biological target: Gal(b1-4)Glc
Outline: as §1

[17] = biological target: Gal(b1-4)GlcNAc(b1-3)Gal(b1-4)GlcNAc(b1-2)Man(a1-3)[Gal(b1-4)GlcNAc(b1-3)Gal(b1-4)GlcNAc(b1-2)Man(a1-6)]Man(b1-4)GlcNAc(b1-4)GlcNAc
Outline: as §1

[18] = biological target: Gal(b1-4)GlcNAc(b1-3)Gal(b1-4)GlcNAc(b1-3)Gal(b1-4)GlcNAc(b1-2)Man(a1-3)[Gal(b1-4)GlcNAc(b1-3)Gal(b1-4)GlcNAc(b1-3)Gal(b1-4)GlcNAc(b1-2)Man(a1-6)]Man(b1-4)GlcNAc(b1-4)GlcNAc
Outline: as §1

Gal3S(b1-4)Glc = biological target: Gal3S(b1-4)Glc
Outline: as §1

Gal3S4S(b1-4)GlcNAc = biological target: Gal3S4S(b1-4)GlcNAc
Outline: as §1

GalNAc6S(b1-4)GlcNAc = biological target: GalNAc6S(b1-4)GlcNAc
Outline: as §1

B1: PX14375A-pdi-503-28-503 (Parabacteroides distasonis) (protein)
chain: PLGSPEAGDISEERQAFLRLTAVYSVMKDFRYTWSMQCFGDVLSNDATYSGSSNDAQTFTLLENYQYQADHTEILNKYRYSYQCINKANLFIRDMEMADDALFSKYDKEQMIGEAKFIRAYTYFELVKTFGGVPCYTGVLDLDHERLGRASVEEIYSVIEQDLNDAVSVLPKKSEVANYESSYAGRITKGAAIAMQTRIYLYEKKYDEVKKAFEKFQNECGGEYSLVAPEDYTWQFSLDGEHCSSSILEVNMYNSSTQSSYNVNNGNRHVLMSMPRNMTIGFGCAQPTQALADAYDAEGDVIRKKTTLLSTEEAIEIETAAKGDVAPVTDDRTGWYNRKLYLAPGQREENRGNNQPTNLRLIRLAEVYLNYAEACYFSGDIANAQKYLNEVRSHVNLAPKNHTGSQLFEDIMNERHLEFGMEGFRFFDVVRVGWGEKVFNGTKKAEFGAKTPFSAGAEVLPIPQTEIDISDGLITN
- glycan array binding signal (z-score) [1]: -1
- glycan array binding signal (z-score) [2]: 0.809
- glycan array binding signal (z-score) [3]: 1.43
- glycan array binding signal (z-score) [4]: 0.828
- glycan array binding signal (z-score) [5]: -0.25
- glycan array binding signal (z-score) [6]: -0.279
- glycan array binding signal (z-score) [7]: 0.279
- glycan array binding signal (z-score) (Fuc(a1-2)[Gal(a1-3)]Gal): 0.139
- glycan array binding signal (z-score) [8]: 1.43
- glycan array binding signal (z-score) [9]: -0.223
- glycan array binding signal (z-score) [10]: -0.166
- glycan array binding signal (z-score) [11]: -0.304
- glycan array binding signal (z-score) (Fuc(a1-3)GlcNAc): -0.753
- glycan array binding signal (z-score) [12]: -0.205
- glycan array binding signal (z-score) [13]: 0.08
- glycan array binding signal (z-score) [14]: 0.949
- glycan array binding signal (z-score) (Gal(a1-3)Gal(b1-4)Glc): -0.124
- glycan array binding signal (z-score) [15]: 2.05
- glycan array binding signal (z-score) (Gal(b1-3)GlcNAc(b1-2)Man): -0.555
- glycan array binding signal (z-score) [16]: 10.3
- glycan array binding signal (z-score) (Gal(b1-4)Glc): -0.065
- glycan array binding signal (z-score) [17]: 5.38
- glycan array binding signal (z-score) [18]: 2.49
- glycan array binding signal (z-score) (Gal3S(b1-4)Glc): -0.196
- glycan array binding signal (z-score) (Gal3S4S(b1-4)GlcNAc): -0.718
- glycan array binding signal (z-score) (GalNAc6S(b1-4)GlcNAc): -0.507
